# MITF act – activators of MITF-driven TRPM1 promoter reporter, primary screen, cell-based, SK-MEL-5, luciferase, single point. AID 588334, 2011. SK-MEL-5 TRPM1-promoter luciferase, 24 h; % of positive control, neutral wells = 0. 300,000 compounds, 0.75% hits. activation, % at 12.5 µM;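 active = mean activation of at least 80% with every replicate also reaching 80%; inconclusive = mean reaches 80% but some replicate falls short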;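 note: 0% = neutral control wells and 100% = parthenolide positive control wells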
# GSIS activator – GLuc luminescence reporter in INS-1E cells, primary screen for activators of glucose-dependent secretion of insulin; INS-1E GLuc reporter insulin secretion, 2-3 h; activation, % at 16.6 µM; 370,000 compounds, 0.61% hits;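 active = lowest replicate activation of at least 40%, so every replicate reaches that level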;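 note: 0% = median of neutral control wells and 100% = median of IBMX positive control wells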
# HIV Env fusion – inhibitors of HIV-1 Env-driven cell-cell fusion, primary screen, HeLa-JRFL effector, CEM21 target cells, luciferase | 360,000 compounds, 1.1% hits | inhibition, % at 12.3 µM | AID 651610, 2012;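 active = mean replicate inhibition score of at least 50 and every replicate individually at or above 50; inconclusive = only one of the two criteria met; inactive = mean below 50 and not all replicates reaching 50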;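 note: 0% = plate neutral controls and 100% = maraviroc near 300 nM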
# CFTR F508del cor – F508del CFTR correction, initial screen, CFBE line, single point; CFBE cells, YFP halide quenching; stimulated with forskolin plus potentiator P3; % fluorescence drop versus neutral controls; activity (quench increase), % at 7.58 µM; 350,000 compounds, 0.36% hits;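 active = mean added fluorescence quench of at least 8% versus neutral control, with both replicates also reaching 8%; inconclusive = only one of the mean or replicate conditions met; inactive = mean below 8% and not both replicates reaching 8%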;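 note: cells transiently co-express mutant CFTR-F508del with the halide-sensitive YFP; corrector assay measuring rescue of mutant channel to the surface after 24 h compound exposure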
# Wnt bcat act – Wnt/beta-catenin pathway activators, primary screen, cell-based, plate reader, single point | 300,000 compounds, 1.2% hits | Wnt/beta-catenin reporter cell assay, activator | activation, % at 9.35 µM | AID 743398, 2014; in the data active = activation above about 30%, passing the limit was not always enough; inconclusive = no clear call, values can overlap the other calls;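 note: 0% = neutral control wells and 100% = positive control wells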
# Active calls of the source: *; i = inactive; ? = inconclusive; / = no result shown; [ ] = dose if it differs, or a comment. The list is not random: actives were taken first. Their share in the collection is about 2.7%.
SMILES,MITF act,GSIS activator,HIV Env fusion,CFTR F508del cor,Wnt bcat act
Cc1ccc(S(=O)(=O)N[C@H]2CC[C@@H](CC(=O)NCc3ccccc3F)O[C@@H]2CO)cc1,/,17.9,-1.1[16.7 µM],-1.7,/
C[C@H](CO)N1C[C@H](C)[C@H](CN(C)Cc2ccc(Cl)c(Cl)c2)OCCCC[C@H](C)Oc2ccc(NC(=O)Nc3ccccc3)cc2C1=O,/,0.3,71.1*[16.7 µM],-2.0,/
Fc1cccc(-c2ncc(-c3ccccc3)o2)c1,48.9,/,-23.6,-1.2,41.6*
CC(C)(C)SC(=O)CC1NS(=O)(=O)OCC1NC(=O)OCC(Cl)(Cl)Cl (stereo not drawn),0.0,/,63.2*,1.6,-0.5
COc1ccc(/C=C/c2ccncc2)cc1,73.8,/,-456.1,/,45.7*
C[C@H](CO)N1C[C@H](C)[C@@H](CN(C)C(=O)CCC(F)(F)F)OCCCC[C@H](C)Oc2ccc(NC(=O)Cc3ccccc3)cc2C1=O,/,-6.7,-2.9[16.7 µM],-1.8,/
Cc1ccc(NC(=O)COc2ccc(Br)cc2CO)cc1,64.5,/,-66.8,/,/
OCCOCCN1CCN(C2=Nc3ccccc3Sc3ccccc32)CC1,-1.3,-7.7,-3.9,0.8,0.7
O=C(c1cc(-c2ccc(Cl)cc2)on1)N1CCOCC1,33.0,15.8,-98.1,/,/
CCn1c(SCc2cc(=O)[nH]c3ccccc23)nc2c1c(=O)n(C)c(=O)n2C,9.8,49.4*,20.2,/,/
C[C@@H]1CN([C@@H](C)CO)C(=O)c2cc(NC(=O)Cc3ccccc3)ccc2O[C@@H](C)CCCCO[C@@H]1CN(C)S(=O)(=O)c1ccc(F)cc1,/,-12.5,16.8[16.7 µM],-3.8,/
O=C(c1cc(-c2cccc(Cl)c2)on1)N1CCOCC1,100.5*,13.7,-5.9,-0.2,-0.6
CCC(=O)Nc1ccc2c(c1)OC[C@H](C)N(C(=O)Cc1ccccn1)C[C@@H](C)[C@H](OC)CN(C)C2=O,/,-2.5,/,-4.8,/
O=C(Cn1ncc(Cl)c(Cl)c1=O)NC(=O)NC1CCCCC1,/,/,61.4*,-11.5,0.2
O=C(COc1ccc(Br)cc1CO)Nc1ccccc1,/,/,-40.2,/,31.0*
Cc1cccc(COCC(Cc2ccccc2)N2CCN(C(=O)c3cccc(C)c3)CCC2=O)c1 (stereo not drawn),-6.2,-34.8,50.9,0.0,-8.2
O=C(Cc1ccccn1)N1CC(=O)N2[C@H](C1)[C@H](c1ccc(C#CC3CCCC3)cc1)[C@@H]2CO,/,1.2,/,2.0,/
COc1ccc(NC(=O)c2ccc(-c3ccc(C)c4ccccc34)o2)cc1,8.5,-0.1,-5.5,-0.3,10.7
CC(C)C[C@H](NC(=O)c1nc[nH]c1C(=O)N[C@@H](CC(C)C)C(=O)OC(C)(C)C)C(=O)OC(C)(C)C,/,/,69.9*,-1.8,-27.1
COc1cccc(S(=O)(=O)N(C)C[C@@H]2Oc3ncc(/C=C/c4ccccc4)cc3C(=O)N([C@H](C)CO)C[C@@H]2C)c1,/,-46.3,51.5[16.7 µM],-0.7,/
O=C(O)CCC(=O)N1CCN(S(=O)(=O)c2ccc3ccccc3c2)CC1,7.6,13.5,-11.2,-0.6,0.5
CO[C@H]1CN(C)C(=O)c2ccc(NC(C)=O)cc2OC[C@H](C)N(Cc2nccs2)C[C@H]1C,/,-2.1,10.7[16.7 µM],-0.1,/
C[C@@H]1CN([C@H](C)CO)C(=O)c2cccc(NS(=O)(=O)c3cn(C)cn3)c2O[C@@H]1CN(C)Cc1ccc(Cl)c(Cl)c1,/,15.4,8.6[16.7 µM],-2.5,/
COc1ccccc1Cn1c(=O)oc2ccccc21,/,43.1*,-43.1,0.0,-1.1
Cc1ccc(S(=O)(=O)N(C)C[C@H]2OCc3ccccc3-c3c(n(C)c4ccccc34)C(=O)N([C@@H](C)CO)C[C@@H]2C)cc1,/,12.8,/,-10.9,/
SMILES,MITF act,GSIS activator,HIV Env fusion,CFTR F508del cor,Wnt bcat act
Cc1ccc(/C=C/C(=O)c2nc3ccccc3[nH]2)cc1,4.4,/,-124.7,/,36.7*
NC(=O)C1CC(=O)N(c2ccc(OCC(=O)Nc3ccccc3F)cc2)C1 (stereo not drawn),68.2,8.2,/,-2.8,33.8*
C[C@@H]1CCCCO[C@@H](CN(C)S(=O)(=O)c2cn(C)cn2)[C@@H](C)CN([C@H](C)CO)C(=O)c2cc(NC(=O)Nc3ccccc3)ccc2O1,/,49.4,-6.7[16.7 µM],-2.5,/
CCCCC(C(=O)NCCC(C)C)N(CCCN1CCOCC1)C(=O)c1snc(C(N)=O)c1N (stereo not drawn),-2.9,53.8*,-44.8,/,/
Cc1nn(C)c(C)c1/C=C/C(=O)O,5.7,-1.7,-16.0,13.3*,-0.9
COc1ccc(NC(=O)N(C)C[C@@H]2OCCCC[C@H](C)Oc3ccc(NS(=O)(=O)c4ccccc4)cc3C(=O)N([C@H](C)CO)C[C@H]2C)cc1,/,-18.8,-0.6[16.7 µM],0.4,/
O=C(OCC(=O)N1CCCCC1)c1c[nH]c2ccccc12,94.0*,-1.6,-18.1,0.8,27.3
Cc1ccc(S(=O)(=O)SCCCSS(=O)(=O)c2ccc(C)cc2)cc1,-16.8,188.9*,/,-0.5,-4.3
C[C@H](CO)N1C[C@H](C)[C@H](CN(C)S(=O)(=O)c2cccc(C#N)c2)OCc2ccccc2-c2c(n(C)c3ccccc23)C1=O,/,-15.8,56.9*[16.7 µM],-1.9,/
Cc1cc(C2=NNC(=NC3CC3)SC2)c(C)n1-c1ccccc1F,-98.0,6.6,55.9*,0.9,-32.9
COc1cccc(C(=O)Nc2cccc(-c3ccc(N4CCOCC4)nn3)c2)c1,136.9*,-6.7,-22.5,-0.6,22.4
CNC(=O)CSc1nc2nn(-c3ccccc3)c(=O)c-2c2n1CCCCC2,4.9,3.7,/,0.4,0.5
COc1ccc(-c2cn3cccnc3n2)cc1Br,81.3*,2.9,-1.9,/,20.1
COc1cccc(CN(C)C(=O)c2ccc(OCC(=O)Nc3cccc(C(F)(F)F)c3)c(OC)c2)c1,-41.6,-47.6,15.2,3.5,-10.0
Cc1cccc(S(=O)(=O)N[C@@H]2CC[C@@H](CCn3cc(-c4ccccn4)nn3)O[C@H]2CO)c1,/,4.0,-15.0[16.7 µM],2.4,/
CCCCN(C(=O)c1cc(S(=O)(=O)N2CCOCC2)ccc1Cl)c1c(N)n(CC(C)C)c(=O)[nH]c1=O,-10.0,1.3,59.0*,3.0,-3.0
CNC[C@H]1Oc2ccc(NC(=O)Cc3cn(C)c4ccccc34)cc2CC(=O)N([C@H](C)CO)C[C@H]1C,/,21.3,14.0[16.7 µM],-1.3,/
Cc1cc(C(=O)COC(=O)c2ccc(Br)o2)c(C)n1Cc1ccco1,/,8.4,-24.4,-2.3,60.1*
Cc1ccc(S(=O)(=O)N2CCC(=O)N(CCOCc3ccc(Cl)cc3)CC2)cc1,/,-26.7,56.4*,1.0,-3.0
COc1ccc2nc(NC(=O)c3c(C)noc3C)sc2c1,/,-0.9,-79.3,0.7,34.8*
CCOc1ccc(N=C(/C(C(=O)C(=O)N2CCOCC2)=C(\O)c2ccccc2)c2ccccc2)cc1,86.8*,1.0,46.7,/,9.5
Cc1ccc(S(=O)(=O)NCCNC(=O)c2cc(OCC(F)(F)F)ccc2OCC(F)(F)F)cc1,/,/,95.9*,/,-9.6
COc1ccc(C[C@@H]2CCc3cnnn3COC[C@H](C)NC2=O)cc1,/,6.9,/,/,/
CO[C@H]1CC[C@H]2CCOc3c(C#N)cccc3C(=O)N(C)[C@H](C)C(=O)N(C)C[C@H]1O2,/,-11.5,2.3[16.7 µM],-1.2,/
Cn1cc([N+](=O)[O-])c(C(=O)Nc2ccc(C3CCCCC3)cc2)n1,-4.9,-6.9,-146.8,-5.1,46.0*
O=C(c1ccc(C(F)(F)F)cc1)n1ccc(-c2cccs2)n1,-1.6,9.2,-0.2,-0.3,41.9*

# Compound activity as filed in PubChem.
